# From PubChem BioAssay AID463173 (ICCB-Longwood Screening Facility, Harvard Medical School, 2010)
# Hit rate of the full screen: of about 52,000 compounds, about 4,300 (8.3%) were called active. The sample holds actives, similar compounds and a random draw of the others, so the mix is not that of the screen. A number with no mark means an inactive call. Rule as the data show it: active = survival mostly below about 52% (no sharp cut-off); inactive = mostly above about 56%.
# Test system: DeltatarO mutant
# Assay: S. aureus survival, RN4220 and DeltatarO strains – OD600, teichoic acid synthesis inhibitors, primary screen (AID 463173)
# Details: S. aureus RN4220 wild type/DeltatarO growth, OD600, 18 h, active compounds read low, screened at 18.75 µg/mL (by protocol)
row,Compound,survival
1,COc1cccc(CSc2nc3ccncc3n2CC(=O)Nc2ccc(OC)c(OC)c2OC)c1,98%
2,Cn1c(C(=O)NCCc2ccccc2)cc2c(=O)n3ccccc3nc21,48% (active)
3,COc1ccccc1N1CCN(C(=O)CCn2cnc3onc(-c4ccc(F)cc4)c3c2=O)CC1,66%
4,Cc1ccc(CC(=O)NCc2nc(-c3cccc(C)c3)no2)cc1,69%
5,Cc1ccc(Cl)cc1NC(=O)c1sc2nc(C)c(C)c(C)c2c1N,75%
6,CCOC(=O)c1cnc2c(ccc3ccccc32)c1Nc1ccc(C(C)=O)cc1,1% (active)
7,O=S(=O)(Nc1cccc(C(F)(F)F)c1)c1ccc(-c2cnc(C3CC3)o2)cc1,91%
8,COc1ccc(N(CC(C)C)S(=O)(=O)c2nnc(NC(=O)c3cccs3)s2)cc1,42% (active)
9,O=C(Nc1ccc(F)cc1F)C1CCN(S(=O)(=O)c2ccc3[nH]c(=O)ccc3c2)CC1,83%
10,COc1ccccc1CNc1nc2ccccc2c2nc(-c3cccnc3)nn12,48% (active)
11,Cc1ccc(Nc2c(-c3ccc(N(C)C)cc3)nc3ccccn23)cc1,131%
12,CCC(Cn1nnc2ccccc2c1=O)NC(=O)Nc1cc(C)cc(C)c1 (stereo not given),41% (active)
13,CCS(=O)(=O)NCCc1sc2nc(-c3ccc(OC)cc3)nn2c1C,72%
14,CCC(C)C(NC(=O)c1cc(C)oc1C)C(=O)O (stereo not given),95%
15,CCN(CC)S(=O)(=O)c1nnc(NC(=O)COc2ccc(C)cc2)s1,88%
16,COc1ccc(Cl)cc1NC(=O)N1CCC(CN2CCc3ccccc3C2)CC1,109%
17,O=C(NC1C2CCCC1CN(C1CC1)C2)c1ccc(Cl)cc1 (stereo not given),84%
18,COc1ccc(Cl)c(Cn2c(NCCN)nc3c2c(=O)n(C)c(=O)n3C)c1,56% (active)
19,COc1cc(Cl)c(C)cc1NC(=O)CCc1c(C)nc2cc(-c3cccc(F)c3)nn2c1C,74%
20,COc1ccc(-c2nc(C)c(CCNC(=O)c3ccc(C(F)(F)F)cc3)s2)cc1OC,-2% (active)
21,COc1cccc(-c2noc(-c3cc4ccccc4oc3=O)n2)c1OC,102%
22,COc1ccc(OC)c(-c2noc(N3CCN(c4cccc(C(F)(F)F)c4)CC3)n2)c1,124%
23,O=C(Nc1ccccc1C(=O)OCc1cc(=O)n2c3c(sc2n1)CCCC3)c1ccc(F)cc1,106%

row,Compound,survival
1,O=C(CN1C(=O)CCSc2ccc(S(=O)(=O)N3CCCC3)cc21)Nc1cccc(F)c1,72%
2,CCOc1ccc(-n2c(CC)nc3c(cnn3-c3ccc(Cl)cc3)c2=O)cc1,46%
3,O=C(CSC1=NCCN1)C1COc2ccccc2O1 (stereo not given),88%
4,Cc1ccc(OC(=O)c2cc(-c3ccc4c(c3)OCCO4)on2)cc1C,-2% (active)
5,Cc1ccccc1C(=O)N1CCC(c2nc3ccccc3s2)CC1,75%
6,COC(=O)c1ccc(Oc2nc3c(c(=O)n(C)c(=O)n3C)n2Cc2ccc(Cl)c(Cl)c2)cc1,167%
7,Cc1cccc(OCCCCn2c(C3CC(=O)N(c4ccc(C)cc4C)C3)nc3ccccc32)c1 (stereo not given),47%
8,Cc1ccc(CN(Cc2ccco2)C(=O)COc2cccc(C)c2C)o1,66%
9,COc1ccc(-c2cc(-c3ccc(C)cc3)nc3c2COc2ccccc2-3)cc1,72%
10,CCOC(=O)c1c(NC(=O)COc2ccc(F)cc2)sc2c1CCC(C)C2 (stereo not given),70%
11,Cc1ccc(-c2cc(C(F)F)n3ncc(C(=O)Nc4cn(C)nc4C)c3n2)cc1,89%
12,COc1ccc(-c2ccc(CCC(=O)O)n2-c2ccccc2O)cc1,124%
13,CCc1ccc(NC(=O)c2ccc(F)c(S(=O)(=O)NC3CCCCCC3)c2)cc1,-2% (active)
14,CCOC(=O)c1cc2c(=O)n3ccccc3nc2n(CC2CCCO2)c1=NC(=O)c1ccccc1C (stereo not given),43% (active)
15,CCOc1cc(CNC(=O)C2COc3ccccc3C2)cc(OCC)c1OCC (stereo not given),69%
16,COc1cc(OC)cc(C(=O)N2CCC(c3ccncc3)CC2)c1,89%
17,COc1ccc(NC(=O)Cn2nnc(C(=O)Nc3ccc(C)c(F)c3)c2N)cc1Cl,118%
18,CCOc1ccccc1NC(=O)CSc1nc2c(c(=O)[nH]1)CCC2,101%
19,CC1=CC(C)C(/C=N/N=C(N)N)C(C)C1 (stereo not given),71%
20,CCOc1ccc(CNC(=O)c2ccc(-c3nc(CS(=O)(=O)c4ccccc4)c(C)o3)cc2)cc1,76%
21,Cc1ccccc1-c1noc(-c2ccc(N3CCC(C)CC3)c([N+](=O)[O-])c2)n1,55%
22,COC(=O)c1ccc(C(=O)OC)c(NC(=O)c2cc3nc(-c4ccc(C)cc4)cc(C(F)(F)F)n3n2)c1,83%
23,CCOC(=O)N1CCc2c(sc(NCc3ccc(N(C)C)cc3)c2C(=O)Nc2ccc(OC)cc2)C1,77%

row,Compound,survival
1,CN(C)CCCN(C(=O)c1ccc(Br)s1)c1nc2ccc(F)cc2s1,-5% (active)
2,CCS(=O)(=O)c1ncc(N(Cc2ccccc2)Cc2ccco2)c(C(=O)Nc2cccc(Cl)c2C)n1,60%
3,Cc1cc2c(cc3c(SCC(=O)Nc4ccc(Cl)cc4F)nncn32)o1,36% (active)
4,CCOc1ccc(S(=O)(=O)N(CC(=O)Nc2cccnc2)c2ccccc2)cc1,114%
5,Cc1noc(/C=C/c2cccs2)c1S(=O)(=O)N1CCC(C(=O)Nc2ccc(F)c(Cl)c2)CC1,52%
6,COc1ccc(NC(=O)CCc2nnc3n(Cc4ccc(C)cc4)c(=O)c4ccccc4n23)cc1,59%
7,Fc1ccc(NCc2ccccc2-c2nnc(-c3ccccc3Cl)o2)cc1Cl,77%
8,CC(C)(C)NC(=O)c1cccc(NC(=O)c2ccco2)c1,101%
9,COC(=O)CNc1cn[nH]c(=O)n1,92%
10,CCOc1ccc(-c2nnc(SCC(=O)Nc3cccc(C#N)c3)o2)cc1,48% (active)
11,Cc1ccc(CCNC(=O)c2ccc(Nc3nc4ccccc4n4nnnc34)cc2)cc1,72%
12,COc1cc(Cl)c(C)cc1NC(c1ccccc1)c1nnc(-c2ccccc2Cl)o1 (stereo not given),69%
13,CCn1cc2nc(SCc3c(F)cccc3Cl)n(CCc3ccccc3)c(=O)c2n1,52% (active)
14,Cc1cccc(NC(=O)c2c(C)cc(C)nc2SCC(=O)c2ccccc2)c1,40% (active)
15,CCS(=O)(=O)N1CCc2cc(C(=O)Nc3ccc(C)c(Cl)c3)ccc21,98%
16,CC(C)c1ccc(NC(=O)Nc2csc3c2CCCC3)cc1,13% (active)
17,Cc1ccc(-c2nnc(Nc3ccc(S(N)(=O)=O)cc3)c3ccccc23)cc1S(=O)(=O)N1CCCCC1,103%
18,CCc1nn(Cc2ccc(Cl)cc2)c(=O)c2cc3cc(C)ccc3n12,94%
19,CCOc1ccc(CCNC(=O)CSCc2nc(-c3cccc(C)c3)oc2C)cc1OCC,82%
20,COc1ccc(-c2nc(S(=O)(=O)c3ccc(Cl)cc3)c(N3CCCCCC3)o2)cc1,76%
21,CCOc1ccc(N2CC(NC(=O)c3ccc(S(=O)(=O)N4CCCC4)cc3)CC2=O)cc1 (stereo not given),87%
22,COc1ccc(CNC(=O)CCc2c(C)nn(-c3ccc(N4CCCCC4)nn3)c2C)c(OC)c1,52% (active)
23,CC(=O)Nc1ccccc1-c1nc2ccccc2n(C(C)C(=O)Nc2ccccc2C(F)(F)F)c1=O (stereo not given),98%

row,Compound,survival
1,Cc1c(Cl)cccc1NS(=O)(=O)c1ccc2[nH]cc(C(=O)NC3CCCC3)c(=O)c2c1,7% (active)
2,COc1cccc(NC(=O)CCS(=O)(=O)c2ccc3c(c2)oc(=O)n3C)c1,89%
3,CCNC(=O)CC1C(=O)N(c2cccc(OC)c2)C(=O)N1Cc1ccc(OC)c(OC)c1 (stereo not given),80%
4,Cc1ccc(Cl)cc1N1CCN(C(=O)c2cc(S(=O)(=O)N3CCCCC3)cn2C)CC1,83%
5,FC(F)(F)c1ccc2c(c1)ncc1c(-c3ccccc3)nn(-c3ccccc3)c12,125%
6,COc1ccc(C)cc1-n1nnc(C(=O)Nc2cccc(SC)c2)c1C,86%
7,CN(C)c1ccc(/C=N/c2nc3ccccc3o2)cc1,85%
8,O=C(CN1CCCN(Cc2ccccc2Cl)S1(=O)=O)NCc1ccccc1,94%
9,COc1ccc2cc3cc(C(=O)NCc4ccc(C)cc4)oc3nc2c1,83%
10,Cc1cc(=O)n2nc(N3CCC(C(=O)NCCCOC(C)C)CC3)sc2n1,100%
11,CCOC(=O)c1cc(S(=O)(=O)N2CCN(c3ccc(C(C)=O)cc3)CC2)[nH]n1,126%
12,CCSc1nnc2c(n1)OC(c1ccc(OC)c(OC)c1)N(C(C)=O)c1ccccc1-2 (stereo not given),53%
13,CCCC(=O)N1CCCC(c2nc3c(nnn3Cc3ccccc3)c(=O)[nH]2)C1 (stereo not given),102%
14,CCOc1cc(C2c3c(-c4ccccc4O)n[nH]c3C(=O)N2CCc2ccccc2)ccc1O (stereo not given),29% (active)
15,Cc1ccc(-n2ncc3c(NC(C)c4ccccc4)ncnc32)cc1 (stereo not given),94%
16,O=C(/C=C/c1ccccc1)Nc1nc2n(n1)C(c1ccc(F)cc1)C=C(c1ccccc1)N2 (stereo not given),44% (active)
17,COCCc1nn2c(=O)cc(COC(=O)c3ccco3)nc2s1,92%
18,CC(=O)N1CCc2cc(S(=O)(=O)NC(CC(C)C)C(=O)Nc3ccc(C(C)C)cc3)ccc21 (stereo not given),61%
19,O=C(COc1ccccc1[N+](=O)[O-])N1CCC(c2nc3ccccc3o2)CC1,79%
20,O=C(NCCC1=CCCCC1)c1ccc2c(c1)N(Cc1ccc(Cl)cc1)C(=O)c1ccccc1S2=O (stereo not given),63%
21,CCC1CN(C(=O)N2CCC(C(=O)N3CCN(c4cc(C)ccc4C)CC3)CC2)c2ccccc2O1 (stereo not given),36% (active)
